Data reported in the supplement of paper PMC7156485.
“And” between values parts separate entries of the source, which are not always exact repeats. Equal values may be shown once.
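For H1.0 immunofluorescence intensity relative to DMSO in this document: TDF is a line of transformed human dermal fibroblasts of mesenchymal origin.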
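For cell number relative to DMSO in this document: TDF denotes transformed human dermal fibroblasts of mesenchymal origin.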

The molecules below were run on TDF (assay: cell number relative to DMSO (% of DMSO); higher = more cells (less growth inhibition / toxicity)). Settings: concentration: 10 µM; 24 h.
Summary of the method: (§1)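 Cells were seeded at 800 per well in 384-well plates with RPMI containing 10% FBS; both HCC1569 and TDF lines were used. Compounds were added at 10 µM for 24 h at 37 °C, in triplicate, before fixation in 3.7% formaldehyde and staining with a rabbit anti-H1.0 antibody, an AlexaFluor 647 secondary and DAPI. H1.0 nuclear intensity or cell number is reported as percent of the plate control using the median of replicates, and HCC1569 values were smoothed for positional effects.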
`Cl.NCC(O)c1ccc(O)cc1` (racemic) gave a cell number of 106.
Work on `NC(CCCCCP(=O)(O)O)C(=O)O` (stereo not drawn) [D(-)-2-Amino-7-phosphonoheptanoic acid] yielded a cell number of 95.2.
`CNC(=O)OCC[N+](C)(C)C.[Cl-]` [Methylcarbamylcholine chloride] was tested, and the cell number was 92.5.
Work on `Cl.Clc1cc(I)cc(Cl)c1NC1=NCCN1` [p-Iodoclonidine hydrochloride] yielded a cell number of 101.

The molecules below were run on TDF (assay: H1.0 immunofluorescence intensity relative to DMSO (% of DMSO); higher = stronger H1.0 induction, active = 120 or more). Settings: concentration: 10 µM; 24 h.
Summary of the method: as §1
With `Cc1nc(-c2ccc(-c3ccc(C(=O)N4CCc5cc6c(cc54)C4(CCN(C)CC4)CO6)cc3)c(C)c2)no1.Cl` the H1.0 immunofluorescence intensity was 114 (inactive).
`CC1OC(=O)C(C(C)C)NC(=O)C(C(C)C)OC(=O)C(C(C)C)NC(=O)C(C)OC(=O)C(C(C)C)NC(=O)C(C(C)C)OC(=O)C(C(C)C)NC(=O)C(C)OC(=O)C(C(C)C)NC(=O)C(C(C)C)OC(=O)C(C(C)C)NC1=O` (stereo not drawn) [Valinomycin] was tested, and the H1.0 immunofluorescence intensity was 108 (inactive).
In the case of `COc1ccc(C(=O)OC2CC3CCC(C2)N3C)cc1OC` (stereo not drawn) [Convolvamine], the H1.0 immunofluorescence intensity was 97.8 (inactive).
For `C1CCc2nnnn2CC1` [Pentylenetetrazole], the H1.0 immunofluorescence intensity was 99 (inactive).
In the case of `CC(=CC=CC(C)C(=O)O)C1CNC(C(=O)O)C1CC(=O)O` (stereo not drawn) [Domoic acid], the H1.0 immunofluorescence intensity was 93.6 (inactive).
In the case of `CNCC(O)c1ccc(O)cc1` (racemic), the H1.0 immunofluorescence intensity was 91 (inactive).
With `CP(=O)(O)CCCN.Cl` the H1.0 immunofluorescence intensity was 92.5 (inactive).
In the case of `CCCCCC=CC=CC(CCCCCCCC(=O)O)OO` (stereo not drawn), the H1.0 immunofluorescence intensity was 100 (inactive).
With `COC(C)C(O)(C(=O)OCC1=CCN2CCC(O)C12)C(C)C` (stereo not drawn) [Heliotrine] the H1.0 immunofluorescence intensity was 91.4 (inactive).
In the case of `COCC1OC(=O)c2coc3c2C1(C)C1=C(C3=O)C2CCC(=O)C2(C)CC1OC(C)=O` (stereo not drawn) [Wortmannin from Penicillium funiculosum], the H1.0 immunofluorescence intensity was 89.5 (inactive).
`CCCN1CCCC2Cc3nc(N)ncc3CC21.Cl.Cl` (stereo not drawn) [Quinelorane dihydrochloride] was tested, and the H1.0 immunofluorescence intensity was 95 (inactive).
For `Br.CCCN(CCC)C1CCc2ccc(O)cc2C1` (stereo not drawn) [R-(+)-7-Hydroxy-DPAT hydrobromide], the H1.0 immunofluorescence intensity was 103 (inactive).
`CCCN1CCCC2Cc3[nH]ncc3CC21` (racemic) was tested, and the H1.0 immunofluorescence intensity was 100 (inactive).
For `COc1cc(=O)oc(C=CC=CC=CC(C)=CC2(C)OC(C)C(C)(O)C2O)c1C` (stereo not drawn) [Citreoviridin], the H1.0 immunofluorescence intensity was 123 (active).
In the case of `COC1CC(CC2CCC(C)C(C(C)C(=O)[O-])O2)OC2(OC(C)(C3CCC(C)(C4OC(C5OC(O)(CO)C(C)CC5C)CC4C)O3)CC2C)C1C.[Na+]` (stereo not drawn) [Nigericin], the H1.0 immunofluorescence intensity was 122 (active).
With `CC1CCC2N(C1)CC1C3CC4C(CC(=O)C5CC(O)CCC54C)C3CCC1C2(C)O` (stereo not drawn) [Imperialine] the H1.0 immunofluorescence intensity was 97.1 (inactive).
In the case of `CCCN(CCC)C(=O)Cc1c(-c2ccc(Cl)cc2)nc2c(Cl)cc(Cl)cn12`, the H1.0 immunofluorescence intensity was 102 (inactive).
For `CC(O)=C(C#N)C(=O)Nc1cc(Br)ccc1Br`, the H1.0 immunofluorescence intensity was 99 (inactive) and 97.5 (inactive).
For `COc1ccc2c(c1O)-c1cccc3c1C(C2)N(C)CC3.Cl` (stereo not drawn) [R(-)-Apocodeine hydrochloride], the H1.0 immunofluorescence intensity was 97.6 (inactive).
In the case of `NC(=O)c1cc(N2CC2)c([N+](=O)[O-])cc1[N+](=O)[O-]`, the H1.0 immunofluorescence intensity was 89.4 (inactive).
In the case of `CCCCCCC(C)(C)c1ccc(C2CC(O)CCC2CCCO)c(O)c1` (stereo not drawn), the H1.0 immunofluorescence intensity was 91.7 (inactive).
`C=C1C(C)C2C(Cc3ccccc3)NC(=O)C23C(OC(C)=O)C=CC(C)(O)C(=O)C(C)CC=CC3C1O` (stereo not drawn) [Cytochalasin D] was tested, and the H1.0 immunofluorescence intensity was 212 (active).
For `Br.COC1CC=C2CCN3CCC4=C(CC(=O)OC4)C23C1` (stereo not drawn) [Dihydro-beta-erythroidine hydrobromide], the H1.0 immunofluorescence intensity was 91.6 (inactive).
With `COc1cc2c(cc1O)CC1c3c(cc(O)c(OC)c3-2)CCN1C` (stereo not drawn) [Boldine] the H1.0 immunofluorescence intensity was 105 (inactive).
For `COc1ccc2c(c[n+](C)c3c4cc5c(cc4ccc23)OCO5)c1OC.[Cl-]` [Chelerythrine Chloride], the H1.0 immunofluorescence intensity was 94 (inactive).
With `CC(Cc1ccc(OCC(=O)[O-])cc1)NCC(O)c1cccc(Cl)c1.[Na+]` (stereo not drawn) the H1.0 immunofluorescence intensity was 89.5 (inactive).
For `C[Se]CC(N)C(=O)O.Cl` (stereo not drawn) [Se-(methyl)selenocysteine hydrochloride], the H1.0 immunofluorescence intensity was 99 (inactive).
For `CN1CCc2cccc(Cl)c2CC1.Cl`, the H1.0 immunofluorescence intensity was 96.2 (inactive).
For `CN1CC(C(=O)NC2(C)OC3(O)C4CCCN4C(=O)C(Cc4ccccc4)N3C2=O)CC2c3cccc4[nH]cc(c34)CC21.CS(=O)(=O)O` (stereo not drawn) [Dihydroergotamine mesylate], the H1.0 immunofluorescence intensity was 92.6 (inactive).
With `CC[N+](CC)(CC)CC.[Cl-]` [Tetraethylammonium chloride] the H1.0 immunofluorescence intensity was 90.2 (inactive).
`O=C([O-])Cc1ccccc1.[Na+]` [Sodium Phenylacetate] was tested, and the H1.0 immunofluorescence intensity was 96.8 (inactive).
With `CC(C)N(CCC(C(N)=O)(c1ccccc1)c1ccccn1)C(C)C.O=P(O)(O)O` (stereo not drawn) [Disopyramide phosphate] the H1.0 immunofluorescence intensity was 97.6 (inactive).
For `CC1(C)CCCC(C)(C)N1[O]`, the H1.0 immunofluorescence intensity was 100 (inactive).
`C[N+](C)(C)CC(=O)O.[Cl-]` [Betaine hydrochloride] was tested, and the H1.0 immunofluorescence intensity was 89.4 (inactive).
`COC1C(O)C(C)OC(OC2C(Oc3cccc4c(O)c5c(=O)oc6ccc(C)c7c(=O)oc(c34)c5c67)OC(C)C(O)C2O)C1O` (stereo not drawn) [Chartreusin] was tested, and the H1.0 immunofluorescence intensity was 100 (inactive).
In the case of `Cl.NCC(O)c1ccc(O)cc1` (racemic), the H1.0 immunofluorescence intensity was 93.6 (inactive).
`NC(CCCCCP(=O)(O)O)C(=O)O` (stereo not drawn) [D(-)-2-Amino-7-phosphonoheptanoic acid] was tested, and the H1.0 immunofluorescence intensity was 97.7 (inactive).
For `CNC(=O)OCC[N+](C)(C)C.[Cl-]` [Methylcarbamylcholine chloride], the H1.0 immunofluorescence intensity was 99.2 (inactive).
`Cl.Clc1cc(I)cc(Cl)c1NC1=NCCN1` [p-Iodoclonidine hydrochloride] was tested, and the H1.0 immunofluorescence intensity was 94.9 (inactive).
